Assay outcomes: PubChem, National Center for Advancing Translational Sciences (NCATS)
Pol kappa inh: blocks human DNA polymerase kappa activity; Q9UBT6; purified Pol kappa, fluorescent DNA synthesis assay, 10 min; Potency, µM (doses to about 107 µM), inactives show at the highest dose activity, negative = inhibition, most hits filed as inhibitors; 0.53% of 400,000 active; also: % is scaled to controls: 0 for no effect and ±100 for the full control effect
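Here, compound and 10 nM enzyme are combined for 15 min at room temperature; adding 50 nM substrate (final) starts DNA synthesis, tracked by fluorescence at 0 and 10 min against buffer-only wells.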
TDP1 block: blocks human tyrosyl-DNA phosphodiesterase 1; Q9NUW8; recombinant TDP1, AlphaScreen DNA substrate cleavage; Potency, µM (highest dose often 130 µM), without a hit: top-dose activity change, negative = inhibition, most hits filed as inhibitors; 0.28% of 350,000 active; AID 485290; also: % is scaled to controls: 0 for no effect and ±100 for the full control effect; nearly all actives have a fitted effect of over 40% in size
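Steps: enzyme plus compound, 15 min RT; add biotin/phosphotyrosine-FITC oligonucleotide (15 nM final), react 5 min; add donor/acceptor beads (10 ug/ml final), 10 min; read AlphaScreen. Tdp1 at 1 nM final.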
POLH inh: DNA polymerase eta (human) inhibition; Q9Y253; recombinant Pol eta, fluorescent DNA replication assay; Potency, µM (highest dose often 114 µM), for inactives: at the highest dose activity change, negative = inhibition, most hits filed as inhibitors; 1.2% of 390,000 active; AID 588591; also: % is scaled to controls: 0 for no effect and ±100 for the full control effect
Target sequence (Q9Y253 whole entry, looked up): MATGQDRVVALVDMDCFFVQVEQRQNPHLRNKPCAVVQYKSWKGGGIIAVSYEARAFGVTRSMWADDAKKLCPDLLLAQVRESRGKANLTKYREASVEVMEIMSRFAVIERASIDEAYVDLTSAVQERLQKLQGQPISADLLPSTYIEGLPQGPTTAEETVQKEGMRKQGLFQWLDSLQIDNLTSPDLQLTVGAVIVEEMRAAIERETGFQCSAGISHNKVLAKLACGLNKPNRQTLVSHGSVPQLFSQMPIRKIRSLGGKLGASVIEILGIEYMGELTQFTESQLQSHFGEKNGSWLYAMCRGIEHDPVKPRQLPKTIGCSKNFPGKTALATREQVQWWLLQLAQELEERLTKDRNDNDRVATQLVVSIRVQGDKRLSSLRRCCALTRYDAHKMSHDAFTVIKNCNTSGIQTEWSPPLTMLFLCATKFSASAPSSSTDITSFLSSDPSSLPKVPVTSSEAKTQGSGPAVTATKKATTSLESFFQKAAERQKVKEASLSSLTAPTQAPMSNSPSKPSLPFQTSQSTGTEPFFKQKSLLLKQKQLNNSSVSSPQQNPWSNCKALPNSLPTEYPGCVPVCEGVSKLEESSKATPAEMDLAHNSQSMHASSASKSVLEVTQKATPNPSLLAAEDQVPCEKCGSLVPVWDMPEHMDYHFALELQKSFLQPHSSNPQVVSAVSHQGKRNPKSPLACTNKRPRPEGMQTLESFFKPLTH
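Fluorescent replication assay: 50 nM final substrate added after a 15 min room-temperature compound preincubation with 10 nM enzyme. Signal taken at 0 min and again at 10 min.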
Pol iota inh: DNA polymerase iota (human) inhibition; Q9UNA4; Pol iota fluorescent replication assay, 10 min; Potency, µM (series often up to 115 µM), for inactives: at the highest dose activity, negative = inhibition, most hits filed as inhibitors; 1% of 390,000 active
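Fluorescent replication assay read twice, at 0 min and 10 min after adding 50 nM (final) substrate. Enzyme (10 nM) and compounds were first incubated 15 min at room temperature; enzyme-free buffer wells were negative controls.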
POLB inh: inhibitors of human DNA polymerase beta; P06746; Pol beta primer extension/strand displacement, fluorescence kinetic; Potency, µM (highest dose often 114 µM), without a hit: top-dose activity change, negative = inhibition, most hits filed as inhibitors; 1.3% of 340,000 active; also: % is scaled to controls: 0 for no effect and ±100 for the full control effect
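Homogeneous kinetic assay of primer extension and strand displacement by 10 nM Pol beta, preincubated 15 min at room temperature with compound before 50 nM substrate (final) was added. Read at 0 and 10 min; four-parameter Hill fit.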
An asterisk follows results filed as active; ? = inconclusive; . = not tested or not shown; ! = not active in a repeat; [ ] = another dose, or the depositor's remark. Only some compounds are listed: those with a hit (about 2.4% of all), similar ones and a draw of the others. Calls follow the shape of the dose curve; as a rule, active = well fitted curve in the direction sought with a large enough effect; inconclusive = small, poorly fitted or top-dose-only effect, or another doubt; inactive = no such curve, though single readings can be large; an effect the other way counts as inactive or inconclusive. Potency is read from the fitted curve at half-maximal effect.

SMILES	Pol kappa inh	TDP1 block	POLH inh	Pol iota inh	POLB inh
O=Cc1ccc(Cl)cc1Cl	.	16.1%	.	.	.
CC(C)[C@H]1C(=O)N2CCC[C@H]2[C@]2(O)O[C@](NC(=O)[C@@H]3C=C4c5cccc6[nH]cc(c56)C[C@H]4N(C)C3)(C(C)C)C(=O)N12	-34.9%	8.7%	-11.6%	22.4µM*	-2.8%
O=S(=O)(O)c1cc(N=C=S)ccc1/C=C/c1ccc(N=C=S)cc1S(=O)(=O)O	35.5µM*	.	.	.	.
O=C1NC(=O)[C@]2(Cc3ccccc3N3CCN(c4ccccc4)CC32)C(=O)N1Cc1ccccc1 (stereo partly drawn)	-11.7%	6.7%	20µM*	?	-17.1%
CC(C)CCCC1(C)C=Cc2c(O)c3c(c(CCC(C)C)c2O1)OC12C(CC4CC1C(C)(C)OC2(CCC(C)C(=O)O)C4O)C3=O (stereo not drawn)	?	8.6%	.	.	.
Cc1cccc(C)c1[N+](=O)[O-]	.	19.4%	.	.	.
Cc1cc(=O)n(-c2ccccc2Cl)[nH]1	0.2%	-2.3%	-5.3%	2.82µM*	10.3%
CC(N)C(O)c1ccc(O)c(O)c1 (stereo not drawn)	3.16µM*!	-8.5%[56.1 µM]	.	.	.
N#CC(C#N)=Cc1cc(O)c(O)c(O)c1	3.16µM*	15.7%[56.1 µM]	2.24µM*	9.47µM*	-25.7%[57.1 µM]
Cc1nc2sccc2c(=O)n1-c1ccccc1Cl	3.7%	1.0%	-8.0%	7.0%	1.0%
S=C(S)N1CCCC1	5.2%[60.1 µM]	2.8%[56.1 µM]	-19.3%	?	-8.6%[57.1 µM]
CC(Cl)CCl (stereo not drawn)	.	5.9%	.	.	.
CC(C)C[C@H](NC(=O)[C@@H](N)Cc1ccccc1)C(=O)N[C@@H](Cc1ccccc1)C(=O)N[C@@H](CCC(N)=O)C(=O)N1CCC[C@H]1C(=O)N[C@@H](CCC(N)=O)C(=O)N[C@@H](CCCN=C(N)N)C(=O)N[C@@H](Cc1ccccc1)C(N)=O	15.7%[60.1 µM]	8.9%	.	.	.
CC(C)n1c(O)c(C2c3cc(Cl)ccc3Oc3[nH]c(=O)n(C(C)C)c(=O)c32)c(=O)[nH]c1=O (stereo not drawn)	-6.8%	0.0%	?	15.8µM*	8.2%
CCC(C)=O	.	16.6%	.	.	.
CCOc1cccc(OCC)c2c(C)[n+](CC3CCCO3)c(C)c1-2 (stereo not drawn)	25.1µM*	.	44.7µM*	?	22.4µM*
CS(=O)c1ccc(-c2nc(-c3ccc(F)cc3)c(-c3ccncc3)[nH]2)cc1 (stereo not drawn)	?	13.4%	.	.	.
COc1cccc(-n2c(/C=C/c3ccc(O)c(O)c3)nc3ccccc3c2=O)c1	-43.2%	-6.2%	28.2µM*	22.4µM*	8.91µM*
COc1ccc(CCNCC2CCCO2)cc1 (stereo not drawn)	-1.8%	.	-4.1%	10.4%	38.1%
COc1ccccc1-c1nc2c(c(SCc3cccc(Cl)c3)n1)Cc1c(CO)cnc(C)c1O2	-5.0%	7.7%	-19.3%	39.9%	2.5%
COc1ccc(/C=C/C=C2C(=O)NC(=S)NC2=O)cc1	-27.6%	.	25.1µM*	?	.
Cc1ccc(NP(=O)(Oc2ccccc2F)Oc2ccccc2F)cc1C	?	0.6%	-16.7%	89.1µM*	-16.6%
CCOc1cc(/C=C2/C(=O)NC(=O)N(c3ccc(CC)cc3)C2=O)ccc1OC(=O)c1cccs1	-3.2%	2.1%	44.7µM*	-17.7%	-13.2%
O=c1c(-c2ccccc2)c(O)c2ccccc2n1-c1ccccc1	3.6%	.	-16.0%	124.0%	15.5%
O=c1c2ccccc2nc(/C=C/c2ccc(O)cc2)n1-c1ccc(O)cc1	6.5%	.	?	-12.3%	?
SMILES	Pol kappa inh	TDP1 block	POLH inh	Pol iota inh	POLB inh
CC(C)=CCCC1(C)C=Cc2c(O)c3c(c(CC=C(C)C)c2O1)OC12C(=CC4CC1C(C)(C)OC2(C/C=C(/C)C(=O)O)C4=O)C3=O (stereo not drawn)	22.4µM*	12.9%	.	.	.
CC[C@H](C)/C=C(C)/C=C/C1=CC2=C(Cl)C(=O)[C@](C)(OC(C)=O)C(=O)C2=CO1	79.4µM*	-9.2%	20µM*	50.1µM*	.
COc1cc([C@@H]2c3cc4c(cc3[C@H](O)[C@H]3COC(=O)[C@@H]23)OCO4)cc(OC)c1OC	9.4%	0.3%	.	?	.
Cc1ccc(OCCOc2cccc(C=C3C(=O)NC(=O)NC3=O)c2)cc1	-10.0%	.	5.8%	?	?
O=c1c2ccccc2nc(/C=C/c2ccc(O)cc2)n1-c1cccc(O)c1	?	?	56.2µM*	25.1µM*	3.98µM*
COc1cc(/C=C2/C(=O)NC(=O)N(c3ccccc3)C2=O)ccc1O	3.1%	1.3%	9.8%	17.3%	1.8%
COc1ccc(-c2nn3c(=O)cc(CN4CCN(S(=O)(=O)c5ccc(C)cc5)CC4)nc3s2)cc1	-2.5%[60.1 µM]	0.0%	-12.4%	57.3%	2.6%
N#CC(C#N)=Cc1ccc(O)cc1	-13.8%[60.1 µM]	6.9%	.	.	.
CC(N)[C@@H](O)c1ccccc1 (stereo partly drawn)	-6.1%[60.1 µM]	9.3%[56.1 µM]	.	.	.
C[C@@H]1O[C@@H](Oc2c(-c3ccc(O)c(O)c3)oc3cc(O)cc(O)c3c2=O)[C@H](O)[C@H](O)[C@H]1O	44.7µM*	7.2%	?	35.5µM*	.
NC(N)=N/N=C/c1cn(-c2ccccc2)nc1-c1cccs1	-14.8%	1.3%	-12.0%	-7.7%	28.2µM*
Clc1ccc(C(c2ccccc2Cl)C(Cl)(Cl)Cl)cc1 (stereo not drawn)	.	-1.4%	.	.	.
COc1ccc(C=C2C(=O)NC(=S)NC2=O)cc1OC	-5.1%	.	-7.4%	?	.
CC(=O)O[C@H]1C(=O)[C@@]2(C)C([C@H](OC(=O)c3ccccc3)[C@]3(O)C[C@H](OC(=O)[C@H](O)[C@@H](NC(=O)c4ccccc4)c4ccccc4)C(C)=C1C3(C)C)[C@]1(OC(C)=O)CO[C@@H]1C[C@@H]2OC(=O)[C@H](C)NC(=O)c1ccc(-c2c3ccc(=O)cc-3oc3cc(O)ccc23)c(C(=O)O)c1 (stereo partly drawn)	4.74µM*	25.5%[21 µM]	.	.	.
[O]=[Cr](=[O])([OH])[O][Cr](=[O])(=[O])[OH]	-18.3%[60.1 µM]	6.31µM*!	.	.	.
Cc1cc(C)cc(OCCOc2cccc(C=C3C(=O)NC(=O)NC3=O)c2)c1	-5.2%	79.4µM*	-17.7%	?	-0.2%
O=C1C=CC(=O)c2c(O)cccc21	2.67µM*	-6.2%	.	.	.
CCC(CO)NC(=O)[C@@H]1C=C2c3cccc4[nH]cc(c34)C[C@H]2N(C)C1 (stereo partly drawn)	.	-4.3%[56.1 µM]	?	31.6µM*	-8.4%[57.1 µM]
CC(C)=CCCC1(C)C=Cc2c(O)c3c(c(CC=C(C)C)c2O1)OC12C(=CC4CC1C(C)(C)OC2(C/C=C(/C)C(=O)O)C4O)C3=O (stereo not drawn)	25.1µM*	12.4%[56.1 µM]	.	.	.
COc1ccc(NC(=O)CCn2cnc3onc(-c4ccc(F)cc4)c3c2=O)cc1OC	-3.6%	1.1%	-11.7%	?	-3.4%
